In PubChem BioAssay:

target: Calmodulin-1 (Homo sapiens) (UniProt P0DP23); assay: CALM1 binders on microarrays, EGTA buffer, profiling panel, biochemical, small-molecule microarray, Cy5-labelled CALM1 (AID 1111); conditions: Cy5-CALM1 binding fluorescence, higher = more signal;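 note: labelled calmodulin applied in Tris saline Tween buffer holding calcium plus EGTA and DTT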

| SMILES | composite z-score |
| --- | --- |
| CC[C@H]1C2=C3C(CC[C@H]4C(OCc5ccc(F)cc5C(F)(F)F)OC[C@](C)([C@@H]34)N(C(=O)OC(C)(C)C)C2)C(COC(C)=O)C1COC(C)=O (stereo not given in full) | 1.97 |
| [N-]=[N+]=NCc1ccccc1[C@H]1OC(c2ccc(OCCCO)cc2)=N[C@@]1(CCS(=O)(=O)c1ccccc1)C(=O)NCCN1CCOCC1 | 1.39 |
| C=C(CCCC)/C(=C/C[C@@H](OC(C)=O)c1ccc(OCCO)cc1)c1cc(C(=O)OC)ccc1OC | -0.108 |
| O=C1C2C=CC(C(O)c3ccccn3)N(Nc3ccc([N+](=O)[O-])cc3)C2C(=O)N1c1ccccc1 (stereo not given) | 2.02 |
| CCN1C(=O)C2CC(=O)C3C(CN(S(=O)(=O)c4ccc(C)cc4)C3c3ccc(C)cc3)C2C1=O (stereo not given) | 1.85 |
| COC(=O)C1=CC(CCCO)=CC(c2ccc(CN3CCCC3)cc2)N(C)C=C1C(=O)OC (stereo not given) | 1 |
| CCOC(=O)C[C@H]1[C@H](OC(=O)c2cc3ccccc3oc2=O)[C@@H](NC(=O)c2ccc(-c3ccccc3)cc2)c2cc(OCCCO)ccc2N1C(=O)Cc1ccc(OC)cc1 | -0.0241 |
| C=CCNC(=O)[C@H]1[C@@H]2C(=O)O[C@@H](c3ccccc3)[C@@H](c3ccccc3)N2[C@@H](c2ccc(OCCO)cc2)[C@]12C(=O)N(C(=O)OCCOC)c1ccc(C#CCNC(N)=O)cc12 | 1.17 |
| O=C1C[C@@](C(=O)NCC(F)(F)F)(c2ccc([N+](=O)[O-])cc2)[C@@H](c2ccc(CO)cc2I)N1CC12CC3CC(CC(C3)C1)C2 | 0.595 |
| COc1cc2c(cc1O)C(C)N(Cc1sc3ccccc3c1Cl)CC2 (stereo not given) | 1.23 |
| CCCCCCCCCCC(O)C1C=CC2C(=O)N(C)C(=O)C2N1Nc1ccccc1 (stereo not given) | 0.194 |
| COC(=O)[C@@]1(Cc2ccccc2)[C@H]2c3cc(C(=O)N(C)C)n(Cc4ccc(Cl)c(C(F)(F)F)c4)c3C[C@H]2CN1C(=O)c1ccccc1 | 1.49 |
| COC(=O)[C@@]1(Cc2ccc(F)cc2)[C@H]2c3cc(C(=O)N4CCCC4)n(CCc4c[nH]c5cc(F)ccc45)c3C[C@H]2CN1C(=O)c1ccccc1 | 1.91 |
| C=CCNC(=O)[C@@H]1[C@H]2C(=O)O[C@H](c3ccccc3)[C@H](c3ccccc3)N2[C@H](c2ccc(OCCO)cc2)[C@@]12C(=O)Nc1ccc(C#CC3=CCCCC3)cc12 | 1.62 |
| C=CCOC(=O)[C@H]1[C@@H]2C(=O)O[C@@H](c3ccccc3)[C@@H](c3ccccc3)N2[C@@H](c2ccc(OCCOC(=O)[C@H]3C[C@H]4C(=O)NCC(=O)N4[C@H]3c3ccc(O)cc3)cc2)[C@]12C(=O)Nc1ccccc12 | 1.18 |
| CO[C@H]1O[C@H](CO)[C@@H](OC(=O)Nc2cccc(F)c2)[C@H](OC(=O)c2cc3ccccc3[nH]2)[C@H]1OC(=O)c1cc2ccccc2[nH]1 | 0.681 |
| O=C1O[C@@H](c2ccccc2)[C@@H](c2ccccc2)N2[C@@H](c3ccccc3OCCO)[C@]3(C(=O)Nc4ccc(C#CC5(O)CCCCCC5)cc43)[C@@H](C(=O)N3CCCCCCC3)[C@H]12 | 3.06 |
| CCCCCCc1nc(Cc2cc(OC)c(OC)c(OC)c2)c(C)c2c1[Si](C(C)C)(C(C)C)OC2 | -0.0235 |

| SMILES | composite z-score |
| --- | --- |
| [N-]=[N+]=NCc1ccccc1[C@H]1OC(c2ccc(OCCCO)cc2)=N[C@@]1(CCS(=O)(=O)c1ccccc1)C(=O)O | 0.461 |
| COc1ccc(NN2C(C(O)c3ccc(F)cc3)C=CC3C(=O)N(C4CCCCC4)C(=O)C32)cc1 (stereo not given) | 1.08 |
| CC1C2C(CCCO)=CC(C3C(=O)N(C)C(=O)C23)N1Cc1cccc(OC(F)(F)F)c1 (stereo not given) | 1.65 |
| CCOC(=O)C1=C[C@@H](C(C)(C)C)N(S(=O)(=O)c2ccc(C)cc2)[C@H]1c1ccc(OC)cc1 | 1.49 |
| Cc1ccc(N2C(=O)c3ccccc3[C@@H](C(=O)NCCN3CCOCC3)[C@@H]2c2ccc(CO)cc2)nc1 | -0.287 |
| O=C(N1CCOCC1)[C@]1(CCS(=O)(=O)c2ccccc2)N=C(c2ccc(OCCCO)cc2)O[C@@H]1c1ccccc1 | 1.52 |
| C=CCC(OC(C)=O)[C@@H]1[C@@H](N(Cc2ccc(-c3ccccc3)cc2)C(=O)Cc2ccc(OC)cc2)c2cc(OCCCO)ccc2N1C(=O)Cc1ccc(OC)cc1 (stereo not given in full) | 0.194 |
| C=C(COC)C(=O)CC[C@H](OC(C)=O)c1ccccc1OCCO | -0.714 |
| COc1cc(CO)cc(I)c1O[C@H]1C=C(C(=O)NCCO)C[C@@H](N(CCN2CCOCC2)C(=O)C2CCCO2)[C@@H]1O (stereo not given in full) | -0.292 |
| CC(C)(C)OC(=O)CC[C@@]1(C(N)=O)N=C(c2ccc(OCCCO)cc2)O[C@@H]1c1ccccc1CN=[N+]=[N-] | 2.47 |
| [N-]=[N+]=NCc1ccccc1[C@H]1OC(c2ccc(OCCCO)cc2)=N[C@@]1(Cc1ccccc1N=[N+]=[N-])C(=O)N1CCOCC1 | 1.86 |
| CN(C)CCCCCCNC(=O)[C@@H]1C[C@@H]2C(=O)N[C@@H](CCCC[N+](C)(C)C)C(=O)N2[C@@H]1c1cccc(OCCO)c1 | -0.207 |
| CCCCC(=C=CC[C@@H](O)c1ccccc1OCCO)C[C@@H](O)c1ccccn1 | -0.408 |
| CC1C2C(CCCO)=CC(C3C(=O)N(C(N)=O)C(=O)C23)N1Cc1cccc(OC(F)(F)F)c1 (stereo not given) | 0.366 |
| C=CCC(OC(C)=O)[C@@H]1[C@@H](N(Cc2ccc(-c3ccccc3)cc2)C(=O)Cc2ccc(OC)cc2)c2cc(OCCCO)ccc2N1C(=O)c1ccc2ccccc2c1 (stereo not given in full) | 0.106 |
| COc1cc(Cc2cc3c(c(-c4ccccc4)n2)[Si](C(C)C)(C(C)C)OC3)cc(OC)c1OC | -0.651 |
| O=C1N(Cc2ccccc2)Cc2ccccc2C[C@@]12COC(c1ccc(OCCCO)cc1)=N2 | 0.273 |
